Experimental data reported in the supplement of paper PMC13094657.
Where a name gives a salt, the structure may show the parent alone. ± gives the standard deviation of the averaged measurements.

System: MDA-MB-231
Test: cell viability relative to vehicle unstimulated control (fraction); higher = more viable cells
Conditions: pre-treatment time: 18 h then 24 h IFNg/TNF
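Also: viability of the cells left after supernatant collection, read with Deep Blue dye added for 4 h, as absorbance at 570 nm minus 600 nm.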

Structure (SMILES) | cell viability
CN1[C@@H]2CC[C@H]1C[C@@H](OC(=O)[C@H](CO)c1ccccc1)C2 [Hyoscyamine hydrobromide] (compound dose: 10 uM) | 1.03 ± 0.024
CCCCCCCCCCCCCC(=O)O[C@@H]1[C@@H](C)[C@@]2(O)[C@@H](C=C(CO)C[C@]3(O)C(=O)C(C)=C[C@@H]23)[C@@H]2C(C)(C)[C@]12OC(C)=O [12-O-tetradecanoyl phorbol-13-acetate] (compound dose: 10 uM) | 1.06 ± 0.043
O=C(O)c1ccc(=O)[nH]c1 [6-hydroxypyridine-3-carboxylic acid] (compound dose: 10 uM) | 0.99 ± 0.039
CN1[C@@H]2CC(O)C[C@H]1[C@@H]1O[C@@H]12 (some centres not stated) [Scopine] (compound dose: 10 uM) | 1
COc1cc(C2OCC3C(c4cc(OC)c(O[C@@H]5O[C@H](CO)[C@@H](O)[C@H](O)[C@H]5O)c(OC)c4)OCC23)cc(OC)c1O[C@H]1O[C@@H](CO)[C@H](O)[C@@H](O)[C@@H]1O (some centres not stated) [Eleutheroside E] (compound dose: 10 uM) | 0.947 ± 0.033
C=C1[C@@H]2CCC3[C@@](CC[C@@H]4[C@H](C(=O)O)C[C@@H](O[C@@H]5O[C@H](CO)[C@@H](OS(=O)(=O)O)[C@H](OS(=O)(=O)O)[C@H]5OC(=O)CC(C)C)C[C@@]34C)(C2)[C@@H]1O (some centres not stated) [Atractyloside (potassium salt)] (compound dose: 10 uM) | 0.797 ± 0.18
COc1cc(C(=O)O[C@H]2[C@@H]3C=CO[C@@H](O[C@@H]4O[C@H](CO)[C@@H](O)[C@H](O)[C@H]4O)[C@@H]3[C@@]3(CO)O[C@@H]23)ccc1O [Picroside II] (compound dose: 10 uM) | 0.923 ± 0.039
COc1ccc(CC2c3cc(OC)c(OC)cc3CCN2C)cc1OC (configuration not stated) [Laudanosine] (compound dose: 10 uM) | 1.02 ± 0.043
CC(C)[C@]12O[C@H]1[C@@H]1O[C@]13[C@]1(O[C@H]1C[C@H]1C4=C(CC[C@@]13C)C(=O)OC4)[C@@H]2O [Triptolide] (compound dose: 10 uM) | 0.64 ± 0.034
CC(C)(O)/C=C/C(=O)[C@](C)(O)[C@H]1[C@H](O)C[C@@]2(C)[C@@H]3CC=C4[C@@H](C[C@H](O)C(=O)C4(C)C)[C@]3(C)C(=O)C[C@]12C [Cucurbitacin D] (compound dose: 10 uM) | 0.55 ± 0.022
COc1ccc2c3c1O[C@H]1CC(=O)C=C[C@@]31CCN(C)C2 [Galanthaminone] (compound dose: 10 uM) | 0.953 ± 0.034
C=C1CC[C@H]2[C@@H](/C=C(\C)C(=O)[C@@]3(OC(C)=O)C[C@H](C)[C@H](OC(=O)c4ccccc4)[C@@H]3[C@H]1OC(C)=O)C2(C)C [5,15-Diacetyl-3-benzoyllathyrol] (compound dose: 10 uM) | 1.031 ± 0.01
COC(=O)[C@]1(C)CC[C@]2(C)CC[C@]3(C)C4=CC=C5C(=CC(=O)C(O)=C5C)[C@]4(C)CC[C@@]3(C)[C@@H]2C1 [Pristimerin] (compound dose: 10 uM) | -0.0372 ± 0.0069
C=C[C@H]1[C@H](O[C@@H]2O[C@H](CO)[C@@H](O)[C@H](O)[C@H]2O)OC=C2C(=O)OCC[C@H]21 [Sweroside] (compound dose: 10 uM) | 0.996 ± 0.063
CC(C)[C@]12O[C@H]1[C@@H]1O[C@@]13[C@@]1(C)CCC4=C(COC4=O)[C@@H]1C[C@@H]1O[C@@]13C2=O [Triptonide] (compound dose: 10 uM) | 0.637 ± 0.069
CCCC(=O)O[C@@H]1[C@@H](C)[C@@]2(O)[C@@H](C=C(CO)C[C@]3(O)C(=O)C(C)=C[C@@H]23)[C@@H]2C(C)(C)[C@]12OC(=O)CCC [Phorbol 12,13-Dibutyrate] (compound dose: 10 uM) | 1.09 ± 0.072
CC(=O)OC(C)(C)/C=C/C(=O)[C@](C)(O)[C@H]1[C@H](O)C[C@@]2(C)[C@@H]3CC=C4[C@@H](C=C(O)C(=O)C4(C)C)[C@]3(C)C(=O)C[C@]12C [Cucurbitacin E] (compound dose: 10 uM) | 0.52 ± 0.0012
C=C[C@@H]1C2=CCOC(=O)C2=CO[C@H]1O[C@@H]1O[C@H](CO)[C@@H](O)[C@H](O)[C@H]1O [Gentiopicroside] (compound dose: 10 uM) | 0.981 ± 0.0079
COc1cc2c(cc1OC)-c1c3c(cc4c1[C@H](C2)N(C)CC4)OCO3 [Dicentrine] (compound dose: 10 uM) | 0.83 ± 0.043
C[C@@H]1CC[C@@]2(OC1)O[C@H]1[C@@H](O)[C@H]3[C@@H]4CC[C@H]5C[C@@H](O[C@@H]6O[C@H](CO)[C@H](O[C@@H]7O[C@H](CO)[C@@H](O)[C@H](O[C@@H]8OC[C@@H](O)[C@H](O)[C@H]8O)[C@H]7O[C@@H]7O[C@H](CO)[C@H](O)[C@H](O[C@@H]8O[C@H](CO)[C@@H](O)[C@H](O)[C@H]8O)[C@H]7O)[C@H](O)[C@H]6O)[C@H](O)C[C@]5(C)[C@H]4CC[C@]3(C)[C@H]1[C@@H]2C [Digitonin] (compound dose: 10 uM) | 0.694 ± 0.021
CC(=O)O[C@H]1[C@H]2[C@@H](OC(=O)Cc3ccccc3)[C@@H](C)C[C@]2(OC(C)=O)C(=O)/C(C)=C/[C@@H]2[C@H](CC[C@@]13CO3)C2(C)C [Euphorbiasteroid] (compound dose: 10 uM) | 0.981 ± 0.059
COc1cc2c(cc1OC)-c1c(OC)c(OC)cc3c1[C@H](C2)N(C)CC3 [(S)-Glaucine (Alkaloid purified from Papaver somniferum)] | 0.967 ± 0.013
CN1C2CCC1CC(O)C2 (configuration not stated) [Tropine] (compound dose: 10 uM) | 0.938 ± 0.13
CC(=O)OC12COC1CC(O)C1(C)C(=O)C(O)C3=C(C)C(O)CC(O)(C(OC(=O)c4ccccc4)C21)C3(C)C (configuration not stated) [10-Deacetylbaccatin III] (compound dose: 10 uM) | 0.999 ± 0.017
O=C(/C=C/c1ccccc1)OC[C@H]1O[C@@H](O[C@@H]2OC=C[C@H]3[C@H](O)[C@@H]4O[C@]4(CO)[C@@H]23)[C@H](O)[C@@H](O)[C@@H]1O [Picroside I] (compound dose: 10 uM) | 0.9642 ± 0.0044
CC(=O)OC[C@]12[C@H](OC(C)=O)[C@H](OC(C)=O)[C@@H]3[C@@H](OC(C)=O)[C@@]14O[C@@]3(C)COC(=O)c1cccnc1CCC(C)C(=O)O[C@@H]([C@H](OC(=O)c1ccco1)[C@@H]2OC(C)=O)[C@]4(C)O (some centres not stated) [Wilforgine] (compound dose: 10 uM) | 1.02 ± 0.14
C/C=C(/C)C(=O)O[C@H]1[C@@H]2[C@H](C)C(=O)O[C@@H]2C[C@@H](C)[C@@H]2C=CC(=O)[C@]21C [Brevilin A] (compound dose: 10 uM) | 0.75 ± 0.035
